Compound activity from PubChem.
AMA1 RON2 block = disrupts binding of P. falciparum AMA1 to RON2; AlphaScreen AMA1-biotinylated RON2 peptide binding; Potency, µM (series often up to 58.2 µM), usual class: inhibitors; 360,000 compounds, 0.2% hits; AID 720542; note: nearly all actives have a fitted effect of over 45% in size
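AMA1 (3D7) with his tag at 25 nM final met compounds first, then biotinylated RON2 peptide at 25 nM; detection used donor plus acceptor beads, 10 µg/mL apiece, read by AlphaScreen after 30 min at room temperature.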
VACV mCherry inh = inhibitors of vaccinia virus infection (mCherry reporter signal). Potency, µM (series often up to 36.5 µM), usual class: inhibitors. Vaccinia virus mCherry reporter infection, fluorescence. AID 720579. 310,000 compounds, 0.63% hits; calls by dose curve; tested in A549 cells; note: nearly all actives have a fitted effect of over 35% in size
Vaccinia Venus = inhibitors of vaccinia virus (Venus reporter); Vaccinia virus Venus reporter expression, fluorescence; Potency, µM (series often up to 36.5 µM), actives largely listed as inhibitors; 330,000 compounds, 0.46% hits; calls by dose curve; tested in A549 cells; note: nearly all actives have a fitted effect of over 30% in size
Pf growth 96h = inhibits malaria parasite growth, 96 h; 320,000 compounds, 6.9% hits; P. falciparum luciferase reporter growth, 96 h; Potency, µM (doses to about 28.7 µM), hits mostly inhibitors
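Parasite growth measured via integrated firefly luciferase reporter in P. falciparum. Infected erythrocytes at 2% hematocrit, 0.05% parasitemia final were treated 96 hours at 37 C under 5% CO2, and luminescence was read.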
Pf growth 48h = P. falciparum growth inhibition at 48 hours (one generation); P. falciparum luciferase growth in erythrocytes, 48 h; Potency, µM (titrated, usually from 28.7 µM), actives largely listed as inhibitors; 310,000 compounds, 5.9% hits
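Parasite viability was followed by luminescence of a genomically integrated firefly luciferase. Cultures held 0.1% parasitemia at 2% hematocrit (final), incubated under 5% CO2 at 37 C.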
Numbers stand for hits; i = inactive; ? = inconclusive; nt = no result given; [ ] = remark or other dose. This is a sample that favours compounds with a hit; in the whole collection about 8.7% have one here. Unless noted, calls come from the whole dose curve; as a rule, active = well fitted curve in the direction sought with a large enough effect; inconclusive = small, poorly fitted or top-dose-only effect, or another doubt; inactive = no such curve, though single readings can be large; an effect the other way counts as inactive or inconclusive.

SMILES	AMA1 RON2 block	VACV mCherry inh	Vaccinia Venus	Pf growth 96h	Pf growth 48h
Cc1cc(NC(=O)CSc2nccn2-c2cccc(F)c2)no1	i	i	i	nt	nt
Cc1ccc(-c2nnc(Nc3ccc(OCC(N)=O)cc3)c3ccccc23)cc1S(=O)(=O)N(C)C	nt	i	i	nt	nt
O=C(NNC(=O)C12CC3CC(CC(C3)C1)C2)c1ccccc1F	i	i	i	i	i
O=C1C(Cl)=C(NS(=O)(=O)c2ccc([N+](=O)[O-])cc2)C(=O)c2ccccc21	i	i	i	5.22µM	?
C[C@H]1CCC/C=C/C2C[C@H](O)C[C@H]2[C@H](O)/C=C/C(=O)O1 (stereo not given in full)	nt	i	i	nt	nt
CCOc1ccc(CCNC(=O)Cn2nc(C)n3c(cc4occc43)c2=O)cc1OCC	nt	i	i	nt	nt
O=C(NC1CCCC1)c1c(O)nc2sccn2c1=O	i	i	i	?	i
COc1cc([C@@H]2c3cc4c(cc3[C@H](O)[C@H]3COC(=O)[C@@H]23)OCO4)cc(OC)c1OC	nt	?	i	nt	nt
COc1ccc(CC(=O)N2CCN(C(=O)Cc3ccc(OC)cc3)CC2)cc1	i	i	i	3.29µM	i
Cc1oc(-c2ccc(Cl)cc2)nc1CS(=O)CC(=O)NCc1ccc(Cl)cc1 (stereo not given)	nt	i	i	nt	nt
Cc1ccc(N(C)C(=O)Oc2ccc(C(=O)c3ccc(Cl)cc3)cc2)cc1	i	nt	i	4.65µM	i
O=C(NCC1CCCO1)C1CCN(c2ccc(S(=O)(=O)N3CCCC3)cc2)CC1 (stereo not given)	i	nt	nt	i	?
CCOc1ccc(C2CC(=O)c3c([nH]c(C(=O)OCC4CCCCC4)c3C)C2)cc1 (stereo not given)	nt	i	i	nt	nt
CSc1ccc(CCNC(=O)c2c(C)oc3ncn(C)c(=O)c23)cc1	nt	i	i	nt	nt
O=C(c1ccc2c3c(cccc13)CC2)C1CCCN(C(=O)c2cc[n+]([O-])cc2)C1 (stereo not given)	i	nt	nt	2.94µM	i
COc1ccccc1CNC(=O)CN(c1ccc(C)cc1)S(=O)(=O)c1c(C)nn(C)c1C	i	nt	nt	4.15µM	?
CC(C)Nc1nc(NC(C)C)nc(N(C)N)n1	i	i	i	3.7µM	nt
O=C(NCCNC(=O)c1ccccc1[N+](=O)[O-])c1ccccc1[N+](=O)[O-]	i	i	i	nt	nt
CCn1c(SCC#N)nc2ccccc2c1=O	i	i	i	i	i
Cc1ccccc1OCC(=O)NNC(=O)C1CCN(c2ncnc3sc(C)c(C)c23)CC1	i	i	i	?	?
CCOc1ccccc1CNC(=O)C1CCN(S(=O)(=O)c2c(C)noc2/C=C/c2ccccc2F)CC1	nt	i[7.34 µM]	i[7.34 µM]	nt	nt
COc1cc(C2c3cc4c(cc3C(OC3OC5COC(c6cccs6)OC5C(O)C3O)C3COC(=O)C23)OCO4)cc(OC)c1O (stereo not given)	i	?	?	?	?
COc1ccc(-c2[nH]ncc2C(=O)NCc2cccc(F)c2)cc1	nt	i	i	nt	nt
COc1ccc(NC(=O)CSc2nc3ccccc3n2Cc2cccc(OC)c2)cc1	nt	i[7.34 µM]	i[7.34 µM]	nt	nt
Cn1cccc1CNCCc1ccccc1	nt	nt	nt	i	i
SMILES	AMA1 RON2 block	VACV mCherry inh	Vaccinia Venus	Pf growth 96h	Pf growth 48h
COc1cc(C2c3cc4c(cc3C(O[C@@H]3OC5COC(c6cccs6)OC5C(O)C3O)C3COC(=O)C23)OCO4)cc(OC)c1O (stereo not given in full)	nt	nt	nt	0.48µM	0.54µM
COc1cc(C2c3cc4c(cc3C(O)C3COC(=O)C23)OCO4)cc(OC)c1O (stereo not given)	nt	14µM	?	nt	nt
O=C(CCc1ccccc1)N/N=C/c1cccc([N+](=O)[O-])c1	i	i	i	?	i
CC(=O)Nc1ccc(OC(=O)N(C)c2ccc(C)cc2)cc1	i	nt	nt	9.28µM	?
O=[N+]([O-])c1ccc(Oc2ccc(S(=O)(=O)Nc3ccccc3)cc2)cc1	i	i	i	?	i
Oc1ccccc1-c1cc(C(F)(F)F)[nH]n1	nt	nt	nt	9.28µM	?
NP(=O)(OCC(F)(F)F)Oc1ccc(Cl)cc1 (stereo not given)	i	i	i	i	i
COc1ccc(OC)c(Cc2nnc(CCC(=O)NCc3nc4ccccc4s3)o2)c1	i	i	i	7.4µM	i
COc1cccc(C(=O)N2CCCC(c3nc(SCCN4CCOCC4)ncc3C)C2)c1 (stereo not given)	nt	i	i	nt	nt
Cc1ccc(-c2nc(NCCN3CCOCC3)c3ccccc3n2)cc1	i	i	i	4.15µM	nt
O=C(c1ccc2c3c(cccc13)CC2)C1CCCN(Cc2ccccn2)C1 (stereo not given)	i	i	i	i	2.33µM
Cc1ccc(NC(=O)c2ncn[nH]2)cc1	i	i	i	i	i
CC(C)(O)C#Cc1ccc(C(=O)NCc2cccs2)s1	i	i	i	9.28µM	i
COc1ccc(-n2cc(-c3ccc(C)cc3)[n+]3c2SCC3)cc1	i	i	i	?	0.586µM
N#CCSc1nc2ccccc2c2nc3ccccc3n12	i	?	i	7.38µM	?
CN(CC(=O)Nc1ccccc1Cl)S(=O)(=O)c1ccc(C(=O)N2CCOCC2)s1	nt	i	i	nt	nt
CCCCC[C@@H]1CCCCC[C@H](O)C[C@@H](O)[C@@H](O)/C=C/C(=O)O1	i	i	i	nt	nt
Cc1cccc(-n2ccnc2SCC(=O)Nc2cc(C)on2)c1	i	i	i	10.4µM	i
COc1ccccc1C(=O)NCC1CCN(c2ccc(S(=O)(=O)N3CCOCC3)cc2)CC1	i	i	i	3.29µM	nt
O=C(NNC(=O)C12CC3CC(CC(C3)C1)C2)c1ccccc1O	i	10µM	?	?	?
CCc1ccc(NC(=O)Cn2c(=O)n(Cc3ccco3)c(=O)c3cccnc32)cc1	nt	i	i	nt	nt
CC(=O)c1ccc(C#CC(C)(C)O)s1	i	nt	i	i	i
CC(C)Nc1nc(NC(C)C)nc(N(C)C(N)=O)n1	i	nt	nt	11.7µM	i
CC(C)Oc1ccc(-c2cc(C(=O)NCCN3CCOCC3)c3ccccc3n2)cc1	i	i	i	i	2.33µM
CC(C)CNC(=O)C1CCN(c2ccc(S(=O)(=O)N3CCOCC3)cc2)CC1	i	i	i	nt	7.38µM
SMILES	AMA1 RON2 block	VACV mCherry inh	Vaccinia Venus	Pf growth 96h	Pf growth 48h
Cc1sc2ncnc(N3CCC(C(=O)N(CC(C)C)c4nc5ccccc5s4)CC3)c2c1C	i	i	i	3.7µM	?
Cc1ccc(C(=O)N2CCC(N3CCN(Cc4ccc(F)cc4)C(=O)C3=O)CC2)cc1	nt	i	i	nt	nt
N=c1c(S(=O)(=O)c2ccc(Br)cc2)cc2c(=O)n3ccccc3nc2n1C1CCCC1	i	nt	nt	11.7µM	10.4µM
C[C@@H]1CC[C@H](O)/C=C/C(=O)O[C@H](C)CC[C@H](O)/C=C/C(=O)O1	i	?	?	10.4µM	?
COc1cccc(CN(C)C(=O)CCc2nnc(-c3ccsc3)o2)c1	i	i	i	?	10.4µM
COc1cccc(NC(=O)CSc2nc3ccccc3c3nc4ccccc4n23)c1	i	i	i	i	13.1µM
Clc1ccc(/C=C/c2ccnc3ccccc23)c(Cl)c1	nt	i	?	nt	nt
